Assay outcomes deposited in PubChem by several laboratories.
Rows were chosen to be rich in hits. Some 4.1% of all compounds tested hit in one or more screens of this group.
PolyA inh = polyadenylation inhibitors in yeast reporter cells, primary screen, luminescence, S. cerevisiae; 300,000 compounds, 0.02% hits; AID 1875, 2009; S. cerevisiae SKY197-pL101 polyadenylation reporter, beta-gal luminescence; efflux-impaired pdr1/pdr3 knockout yeast; score 100 = 6 SD above DMSO; activity score, % at 12 µM;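 active means lowest replicate activity score at least 50, where 100 means six control SD above control mean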;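 further: yeast exposed to compound for 9 h at 30 °C; higher score means more reporter readthrough which indicates perturbed polyadenylation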
DAX1 inh-1 = DAX1 (NR0B1) inhibitors on StAR promoter, primary screen, cell-based, luminescence, SF-1 (NR5A1), full-length DAX-1; HEK293T StAR-luciferase reporter, SF-1/DAX-1 repression relief; inhibition, % at 6.8 µM; 370,000 compounds, 1.1% hits; AID 652010, 2013;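 active means inhibition above the mean over all tested compounds plus 3 SD, cut at about 3.6% in these data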;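 further: 0% = DAX-1 cells with DMSO and 100% = cells lacking DAX-1 with DMSO; higher inhibition means more luminescence from relief of DAX-1 repression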
hgDAF12 agonist = H. glycines DAF-12 receptor agonists, primary screen, cell-based, luminescence, HEK293, GAL4 fusion, UAS-luciferase; HEK293 GAL4-hgDAF12 UAS-luciferase reporter, agonist luminescence; normalized to butyrate control; activation, % at 6.8 µM; 370,000 compounds, 1.8% hits; AID 687014, 2013;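 active means activation above a cutoff set at the mean of all screened compounds plus 3 SD, cut at about 10% in these data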;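 further: 0% = DMSO wells and 100% = sodium butyrate wells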
ssDAF-12 act = S. stercoralis DAF-12 nuclear receptor activators, primary screen, cell-based, luminescence, HEK293, GRIP1 co-expression, lit1-tk-luc; activation, % at 6.8 µM; HEK293 ssDAF-12/GRIP1 lit1-tk-luc reporter; % of 3 µM dafachronic acid response; 370,000 compounds, 1% hits;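 active means activation above the mean over all tested compounds plus 3 SD, cut at about 0.9% in these data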;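 further: 0% = DMSO-only wells and 100% = 3 µM delta7-dafachronic acid wells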
hcDAF-12 act = H. contortus DAF-12 nuclear receptor activators, primary screen, cell-based, luminescence, HEK293, lit1-tk-luc reporter; 370,000 compounds, 1.4% hits; HEK293 hcDAF-12 lit1-tk-luc reporter; 0% DMSO, 100% Δ7-dafachronic acid; activation, % at 6.8 µM;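 active means activation above the mean of all tested compounds plus 3 SD, cut at about 5.5% in these data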;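 further: 100% = response to 3 µM Δ7-dafachronic acid high control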
DAX1 inh-2 = DAX1 (NR0B1) inhibitors, primary screen, cell-based, HEK293, Gal4-DAX1, luciferase luminescence; Nuclear receptor subfamily 0 group B member 1 (Homo sapiens), P51843; HEK293 Gal4-DAX1 luciferase reporter; inhibition, % at 6.75 µM; 340,000 compounds, 0.99% hits;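 active means inhibition above the mean over all tested compounds plus 3 SD, cut at about 4.2% in these data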;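 further: 0% = DAX1-transfected cells with DMSO and 100% = empty-vector control cells with DMSO; inhibition shows as a rise in luminescence from relieved DAX1 repression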
Target sequence (P51843 207-470 limits assumed): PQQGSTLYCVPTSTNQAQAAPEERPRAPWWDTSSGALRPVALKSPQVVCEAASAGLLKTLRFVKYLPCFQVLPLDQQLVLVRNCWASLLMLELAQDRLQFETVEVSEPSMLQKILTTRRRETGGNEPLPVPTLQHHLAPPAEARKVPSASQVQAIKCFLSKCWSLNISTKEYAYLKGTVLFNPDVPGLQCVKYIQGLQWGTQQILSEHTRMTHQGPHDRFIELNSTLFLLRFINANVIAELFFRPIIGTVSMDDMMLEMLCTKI
Numbers without * were called inactive; / = not tested or not shown.

SMILES | PolyA inh | DAX1 inh-1 | hgDAF12 agonist | ssDAF-12 act | hcDAF-12 act | DAX1 inh-2
CCCNC(=O)N1CC[C@H]2[C@@H]1c1cc(-c3ccc(F)cc3)ccc1N(C)[C@H]2CO | / | -1 | -2 | -1 | 0 | /
O=C(NCCCc1ccccc1)OC1CC2CC1[C@H]1CCCCN1C2 (stereo partly drawn) | / | 1 | -1 | -1 | 1 | /
COc1ccc(NC(=O)c2cc(C3CCCCN3S(=O)(=O)c3ccccc3)on2)c(C)c1 (stereo not drawn) | / | -1 | 0 | -2 | 0 | /
CC(Sc1nnc(-c2ccc(OC(F)F)cc2)n1N)C(=O)NCC1CCCO1 (stereo not drawn) | -21 | 4.4* | 1 | -1 | 0 | 0
CN(C)S(=O)(=O)c1ccc(/C(O)=C2/C(=O)C(=O)N(CCCN3CCOCC3)C2c2ccncc2)cc1 (stereo not drawn) | -12 | 1 | 1 | -2 | 1 | 5.1*
COc1ccc(CNC(=O)CSc2ccsc2[N+](=O)[O-])cc1 | 7 | 2 | 7 | 1.3* | 3 | 0
COc1ccc2[nH]c3c(c2c1)CCN[C@]31C(=O)N(C)c2ccc(Br)cc21 | / | -1 | -2 | 1.1* | 4 | /
Cc1cc(NS(=O)(=O)c2ccc(NC(=O)c3oc4ccccc4c3C)cc2)no1 | 15 | 1 | 1 | 0.9* | 4 | 3
COc1ccc(NC(=O)CSc2nc3c([nH]c4ccccc43)c(=O)n2C)c(OC)c1 | -3 | 1 | 1 | 0.9* | 5 | 1
O=C1C2CC=C(Cl)CC2C(=O)N1CCc1c[nH]c2ccccc12 (stereo not drawn) | -12 | 1 | 3 | 1.2* | 4 | 2
Cc1cccn2cc(-c3ccc(S(=O)(=O)N4CCCCC4)cc3)nc12 | -34 | -1 | 4 | -1 | -1 | -1
COc1cc(/C=C/C(=O)OCC(=O)NCCc2ccc(F)cc2)ccc1OC(F)F | / | -1 | 0 | 0 | -1 | -1
CCCCOc1ccc(NC(=S)Nc2cc(C)nc(SCCCC)n2)cc1 | 6 | 0 | 0 | 0 | 2 | 1
CCN(CC)C(=O)CCc1nnc(Cc2cccc(C(F)(F)F)c2)o1 | 15 | 1 | 13* | 1 | 2 | 2
Cc1ccc(N(CC(=O)N2CCCCCC2)S(C)(=O)=O)cc1 | / | 1 | 0 | -1 | 2 | 1
S=c1[nH]nc(-c2ccn[nH]2)n1-c1ccccc1Cl | 12 | 0 | 4 | 1.2* | 2 | 1
COc1cccc(CNC(=O)[C@H]2CCCN2C(=O)[C@H]2CCCN2C(=O)c2cccc(OC)c2)c1 | / | 0 | 0 | -1 | -1 | /
C[C@@H]1CN([C@H](C)CO)C(=O)CCCn2cc(nn2)CO[C@H]1CN(C)C(=O)Nc1cccc(Oc2ccccn2)c1 | / | 0 | 0 | -1 | -1 | 6.3*
CCc1ccc(CCNC(=O)OC2CC3CC2[C@H]2CCCCN2[C@H]3Cc2ccccc2)cc1 (stereo partly drawn) | / | 0 | 0 | -1 | 0 | /
FC(F)(F)c1nnc2c(Sc3ccccn3)nc3ccccc3n12 | -9 | 0 | 7 | 0 | 5.6* | 1
COc1ccc(/C=C2\CC3(OC(=O)c4ccccc4)CCCN2C3)cc1 (stereo not drawn) | / | -1 | -1 | -2 | -3 | /
Cc1n[nH]c(C)c1S(=O)(=O)N1CCCC(C(=O)N2CCc3ccccc32)C1 (stereo not drawn) | 1 | 0 | 0 | 1.9* | 2 | -1
CCOC(=O)C1=C(COC(=O)COc2ccc(Br)cc2)NC(=O)NC1C (stereo not drawn) | 0 | -1 | 0 | -1 | 0 | 0
CCC(=O)Oc1ccc(C(=O)Nc2cccc(C(=O)NCC(C)C)c2)cc1 | 2 | 0 | 0 | -1 | -1 | 4.7*
CC1=C(C(=O)Nc2ccccn2)C(c2ccc(Cl)cc2)NC(=S)N1 (stereo not drawn) | 20 | 2 | 9 | 0 | 1 | 0
SMILES | PolyA inh | DAX1 inh-1 | hgDAF12 agonist | ssDAF-12 act | hcDAF-12 act | DAX1 inh-2
Cc1cccc(C(=O)Nc2nnc(-c3ccco3)o2)c1 | 21 | 0 | 2 | -1 | 2 | 0
O=C(CC(=O)c1cc(Cl)ccc1O)c1ccccc1 | -41 | 1 | 12* | -1 | 2 | 3
O=C(NC1CC2CCCC(C1)N2C(=O)NC1CCCCC1)c1ccc(F)cc1 (stereo not drawn) | -2 | -1 | -2 | 0 | 0 | 0
Cc1cccc(-n2ccnc2CN2CCN(C3CCCC3)C(CCO)C2)c1 (stereo not drawn) | 1 | 0 | -2 | -1 | -1 | 2
COc1ccc(N2CC(C(=O)Nc3cccnc3)CC2=O)cc1 (stereo not drawn) | -12 | 0 | 0 | -1 | 0 | -1
COC(=O)[C@]12C[C@H](CC(=O)NCCC(C)C)C(=O)N(Cc3cccc4ccccc34)C1=C[C@H](C(C)C)O[C@@H]2C1CC1 | / | 0 | 2 | -1 | -2 | /
CCOc1ccc(CCNC(=O)c2cc3sccc3n2Cc2cccc(C)c2)cc1OCC | / | / | -1 | -2 | -4 | /
COC(=O)c1ccc2c(c1)C(NC(C)=O)CCc1cc(OC)c(OC)c(OC)c1-2 (stereo not drawn) | / | 4.3* | -4 | 0 | -1 | 1
Cc1cc(C(=O)CN2C(=O)NC3(CCCCC3)C2=O)c(C)n1Cc1ccco1 | 1 | 4.0* | 11* | 2.6* | 4 | 7.1*
CC1=NN(C(N)=S)C(=O)C1N=Nc1ccccc1 (stereo not drawn) | -9 | 1 | -1 | -1 | 0 | 0
Cc1[nH]c2ccccc2c1/C=N/Nc1ccccc1[N+](=O)[O-] | -38 | 0 | 4 | 0.9* | 5 | 0
Cc1c(C(=O)O)oc2c(F)cccc12 | -2 | 0 | -4 | -1 | -3 | /
Cc1cccc(NC(=O)C(=O)NCC2CCCO2)c1 (stereo not drawn) | 9 | 3.8* | 13* | -1 | 3 | 0
CCOC(=O)[C@H]1[C@H]2COc3ccc(Br)cc3[C@H]2N2C(=O)CN(Cc3ccc(Cl)cc3)C(=O)[C@@]12C | / | 2 | -1 | -1 | 2 | -1
Cc1cc(C(=O)Nc2nc3c(s2)CCCC3)cs1 | 2 | 3 | 9 | 0 | 6.0* | -1
O=C1CC(N2CCCC2)=NC(=O)N1c1ccc(Br)cc1 | / | 1 | 2 | -1 | 0 | /
Cc1ccc(C(=O)C2CC2)c(C)c1 | / | -1 | 1 | 3.1* | 1 | -1
CC(C)=CC([C@]12C[C@H](CO)N[C@@H]1Nc1ccccc12)S(=O)(=O)c1ccccc1 (stereo partly drawn) | / | / | -3 | 0 | 1 | /
COc1ccc(C(CNC(=O)c2oc3ccc(Br)cc3c2C)N2CCCCC2)cc1 (stereo not drawn) | -6 | 1 | 3 | -1 | -1 | -1
O=C(NC1=NCCS1)c1ccc(-c2ccc(Cl)cc2)o1 | -23 | 2 | 7 | 0 | 2 | 1
CCCN1CCN(CC(=O)NCC(=O)Nc2cccc(C)c2C)CC1 | / | 3 | 1 | -1 | 1 | 1
O=C(COc1cc2oc(=O)c3c(c2cc1Cl)CCC3)NCCCn1ccnc1 | -7 | 0 | 2 | 0 | 1 | 0
